# Experimental data published in PubChem BioAssay (NCATS).
# “And” between values parts separate entries of the source, which are not always exact repeats. Equal values may be shown once. Records with an inconclusive call do not appear. Where a call stands in place of a potency, no number is given. The source made the active and inactive calls. Unless noted, calls come from the whole dose curve; as a rule, active = well fitted curve in the direction sought with a large enough effect; inconclusive = small, poorly fitted or top-dose-only effect, or another doubt; inactive = no such curve, though single readings can be large; an effect the other way counts as inactive or inconclusive.
# Legend:
# [1] = AP1 Signaling Pathway (AID 357; active = well fitted curve in either direction with a large enough effect, not every such curve was filed as active;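 note: ME-180 reporter cells stimulated with EGF at its EC50 level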)
# Procedure, shortened: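 Cells are seeded overnight, exposed to compound titrations and an EC50 level of EGF for 5 hours at 37 °C, then loaded with CCF4 dye for 2.5 hours. Beta-lactamase activity under the AP-1 element is read as a blue/green ratio.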
# [2] = NFAT Signaling Pathway (AID 444; active = well fitted curve in either direction with a large enough effect, not every such curve was filed as active;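 note: carbachol stimulus at about its EC50 of 1 µM final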); conditions: Jurkat NFAT-bla M1, carbachol, beta-lactamase ratio, 5 h
# Procedure, shortened: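 Jurkat cells carrying an NFAT-driven β-lactamase reporter and co-transfected muscarinic M1 receptor were treated with compound plus carbachol (1 uM final, an EC50 level) for 5 h at 37 °C. CCF4 loading followed for 1 h at RT; 460/530 nm ratio gave %activity.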
# [3] = Stat Signaling Pathway (AID 446; active = well fitted curve in either direction with a large enough effect, not every such curve was filed as active;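 note: ME-180 cervical cancer cells given 40 pM IL-6 alongside compound; SIE-controlled beta-lactamase reporter measured as 460/530 nm FRET emission ratio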)
# Procedure, shortened: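 Screening format detects activators and inhibitors alike: ME-180 SIE-bla cells stimulated at 40 pM IL-6 for 5 hrs with compound, then dual-emission beta-lactamase read at 405 nm excitation.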
# [4] = biological target: Glucocorticoid receptor (Homo sapiens) (UniProt P04150); assay: GR-GFP Redistribution (AID 450;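 active = compounds whose dose series gives a full or clear partial fitted curve of increased nuclear translocation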; note: potency is the fitted concentration of half-maximal effect); conditions: U2OS GR-GFP nuclear translocation, laser cytometry, 2 h
# [5] = biological target: Glucocorticoid receptor (Homo sapiens) (UniProt P04150); assay: GR-EFC Redistribution (AID 451; calls by dose curve; note: potency is the fitted concentration of half-maximal effect); conditions: CHO-K1 GR-EFC translocation, beta-gal luminescence, 2 h
# Procedure, shortened: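 CHO-K1 cells stably expressing nuclear-localized β-gal enzyme acceptor and GR fused C-terminally to the enzyme donor fragment; ligand-driven nuclear translocation restores β-gal by complementation. Compounds titrated up to 46 uM final, 2 h at 37 °C; luminescence read.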
# [6] = biological target: Mitogen-activated protein kinase 10 (Mus musculus) (UniProt Q61831); assay: JNK3 AlphaScreen Assay (AID 530; active = well fitted curve in either direction with a large enough effect, not every such curve was filed as active;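 note: kinase came from lysate of stimulated human HepG2 cells; signal reports phosphorylation of biotinylated GST-cJun 1-79 at Ser73 with 10 µM ATP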)
# Procedure, shortened: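 Inhibitors reduce antibody binding to phosphorylated biotin-cJun, lowering AlphaScreen luminescence. Lysates from HepG2 cells pre-activated by IL-1beta plus TNF-alpha supplied JNK3; compounds were titrated.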
# [7] = biological target: 3',5'-cyclic-AMP phosphodiesterase 4B (Homo sapiens) (UniProt Q07343); assay: qHTS Assay for Inhibitors of PDE-IV (AID 607; active = well fitted activation curve with a large enough effect in the main read-out, with a control signal flat, not every such curve was filed as active; note: potency is the fitted concentration of half-maximal effect)
# Procedure, shortened: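 The readout is membrane depolarisation from a cAMP-sensing CNG channel, detected with a potential dye at ex 535/em 590. Cells were HEK293-derived (endogenous PDE-IV) at 1000 cells/well, titrated up to 22.9 uM final.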
# [8] = biological target: Cytochrome P450 3A4 (Homo sapiens) (UniProt P08684); assay: qHTS Assay for Activators of Cytochrome P450 3A4 (AID 885); note: nearly all actives have a fitted effect of over 65% in size; note: potency is the fitted concentration of half-maximal effect
# Procedure, shortened: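 Steps: enzyme/substrate mix dispensed; compound added, 10 min RT; NADPH regeneration solution added, 60 min RT; luciferin detection buffer stops reaction; 20 min later luminescence measured.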
# [9] = qHTS Assay for Lipid Storage Modulators (AID 1519; calls by dose curve); conditions: Drosophila S3 cells, BODIPY lipid droplet/cell ratio, laser cytometry, cells loaded with oleic acid
# Procedure, shortened: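 Cells seeded at 5,000 per well were treated with compounds over a concentration series and loaded with oleic acid (400 uM, as added). Lipid droplet fluorescence (488 nm excitation, 500-530 nm channel) was read by laser-scanning cytometry and normalized to 20 uM Triacsin C.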
# [10] = biological target: Ubiquitin carboxyl-terminal hydrolase 1 (Homo sapiens) (UniProt O94782); assay: Inhibitors of USP1/UAF1: Pilot qHTS (AID 504865);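 note: rhodamine fluorescence freed from ubiquitin-rhodamine substrate followed over time; top concentration of the series differs between compounds; nearly all actives have a fitted effect of over 35% in size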
# Procedure, shortened: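 Kinetic fluorescence assay: 1nM USP1/UAF1, 15 min compound preincubation, then 150nM Ub-Rho; 480/540 nm.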
# [11] = Confirmation and Secondary Assay for Modulators of Hemoglobin Beta Chain Splicing at IVS2 654 locus (AID 910);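 note: per-well total GFP intensity by laser scanning cytometry after 2-day treatment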
# Procedure, shortened: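 HeLa cells stably carrying EGFP interrupted by mutant beta-globin IVS2-654 intron (CMV-driven) were treated with compound for 2 days at 37C; corrected splicing was scored as total peak GFP intensity per well (488 nm excitation, 500-520 nm emission).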
# [12] = biological target: Voltage-gated inwardly rectifying potassium channel KCNH2 (Homo sapiens) (UniProt Q12809); assay: qHTS Assay for Small Molecule Inhibitors of the Human hERG Channel Activity (AID 588834);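 note: lower thallium flux fluorescence means stronger hERG block; nearly all actives have a fitted effect of over 50% in size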; note: potency is the fitted concentration of half-maximal effect; for activity change, negative = inhibition: top concentration of the series differs between compounds
# Procedure, shortened: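 Measured: FluxOR fluorescence after thallium stimulation in U2OS cells transduced with hERG by baculovirus. Compounds pre-incubated around 10 min; medium Opti-MEM with 2% FCS. AC50 from Hill equation.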
# [13] = biological target: Cytochrome P450 1A2 (Homo sapiens) (UniProt P05177); assay: p450-cyp1a2 (AID 410; calls by dose curve; note: potency is the fitted concentration of half-maximal effect)
# Procedure, shortened: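 Luminescent readout of luciferin formed from Luciferin-ME by human CYP1A2; data normalized against complete inhibition by 57 uM furafylline. Enzyme 20nM, substrate 100uM at Km, 100mM KPO4 buffer, 60 min reaction at room temperature.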
# [14] = biological target: DNA repair nuclease/redox regulator APEX1 (Homo sapiens) (UniProt P27695); assay: qHTS Validation Assay for Inhibitors of the Human Apurinic/apyrimidinic Endonuclease 1 (APE1) (AID 1705;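 note: TAMRA fluorescence gain over two minutes as APE1 cuts a quenched THF abasic duplex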)
# Procedure, shortened: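 Endonuclease activity of human APE1 is followed as dequenching when the enzyme incises a tetrahydrofuran abasic site in a short duplex labelled 5'-TAMRA/3'-BHQ-2 (50 nM final), after 15 min enzyme–compound preincubation at room temperature.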
# [15] = biological target: ATP-dependent DNA helicase Q1 (Homo sapiens) (UniProt P46063); assay: qHTS Validation Assay for Inhibitors of RecQ-Like Dna Helicase 1 (RECQ1) (AID 2353)
# Procedure, shortened: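 50 nM RECQ1T1 preincubated 15 min with compound in Tris pH 8.0 buffer with MgCl2, DTT, Tween-20 and 2.5 ug/ml poly(dI-dC); started with 200 nM TAMRA/BHQ-2 forked duplex and 2 mM ATP. Unwinding read as fluorescence (525/598 nm), two reads 2 h apart.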
# [16] = biological target: Cytochrome P450 3A4 (Homo sapiens) (UniProt P08684); assay: qHTS Assay for Inhibitors and Substrates of Cytochrome P450 3A4 (AID 884); note: nearly all actives have a fitted effect of over 50% in size
# Procedure, shortened: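 20 nM human CYP3A4 with 25 uM Luciferin-PPXE (at KM) in 200 mM KPO4, preincubated 10 min with compound; NADPH regeneration started a 60 min RT reaction. Luciferin detected by luminescence, normalized to 57 uM ketoconazole as full inhibition.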
# [17] = Confirmation and Secondary Assay for Modulators of Hemoglobin Beta Chain Splicing at IVS2 705 locus (AID 930);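 note: HeLa cells stably expressing the EGFP-705 splicing reporter; GFP fluorescence per well restored by corrected splicing of the IVS2-705 intron in EGFP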
# Procedure, shortened: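 Fluorescence gain (488 nm laser, 500-520 nm PMT) reflects restored correct splicing of a mutant IVS2-705 intron inside EGFP in stably transfected HeLa cells after 2-day compound treatment.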
# [18] = qHTS profiling for inhibitors of Plasmodium falciparum proliferation (AID 504749); note: nearly all actives have a fitted effect of over 60% in size; conditions: P. falciparum in erythrocytes, SYBR Green DNA, 72 h, at 12.8 µM (top of the series)
# Procedure, shortened: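 Parasite proliferation within erythrocytes, 72 h exposure. Endpoint: SYBR Green I fluorescence after overnight lysis at room temperature. Controls: 0.29 uM artemisinin, DMSO.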
# [19] = measured here: cell count channel max response
# [20] = measured here: lipid channel max response
# Sequence of 3',5'-cyclic-AMP phosphodiesterase 4B (Homo sapiens) (Q07343 whole entry, looked up): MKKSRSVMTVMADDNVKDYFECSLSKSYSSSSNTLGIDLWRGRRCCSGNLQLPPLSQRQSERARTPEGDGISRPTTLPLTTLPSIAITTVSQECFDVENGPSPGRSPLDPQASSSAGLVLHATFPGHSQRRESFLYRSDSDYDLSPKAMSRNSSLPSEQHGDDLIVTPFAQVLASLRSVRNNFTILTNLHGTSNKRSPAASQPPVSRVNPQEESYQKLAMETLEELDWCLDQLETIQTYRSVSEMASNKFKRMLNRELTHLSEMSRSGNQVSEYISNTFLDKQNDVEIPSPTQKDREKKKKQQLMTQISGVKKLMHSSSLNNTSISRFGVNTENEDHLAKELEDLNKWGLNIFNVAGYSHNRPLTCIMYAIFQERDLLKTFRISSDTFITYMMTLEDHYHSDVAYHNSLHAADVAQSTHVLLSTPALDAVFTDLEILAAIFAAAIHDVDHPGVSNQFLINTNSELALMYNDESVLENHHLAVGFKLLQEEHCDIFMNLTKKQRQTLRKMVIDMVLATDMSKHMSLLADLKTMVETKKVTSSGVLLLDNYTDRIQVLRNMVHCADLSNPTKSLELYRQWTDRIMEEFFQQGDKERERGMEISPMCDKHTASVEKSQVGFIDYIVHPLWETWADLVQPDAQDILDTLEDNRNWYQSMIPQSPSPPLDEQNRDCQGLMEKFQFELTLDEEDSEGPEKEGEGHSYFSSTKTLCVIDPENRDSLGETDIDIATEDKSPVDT
# Sequence of Ubiquitin carboxyl-terminal hydrolase 1 (Homo sapiens) (O94782 whole entry, looked up): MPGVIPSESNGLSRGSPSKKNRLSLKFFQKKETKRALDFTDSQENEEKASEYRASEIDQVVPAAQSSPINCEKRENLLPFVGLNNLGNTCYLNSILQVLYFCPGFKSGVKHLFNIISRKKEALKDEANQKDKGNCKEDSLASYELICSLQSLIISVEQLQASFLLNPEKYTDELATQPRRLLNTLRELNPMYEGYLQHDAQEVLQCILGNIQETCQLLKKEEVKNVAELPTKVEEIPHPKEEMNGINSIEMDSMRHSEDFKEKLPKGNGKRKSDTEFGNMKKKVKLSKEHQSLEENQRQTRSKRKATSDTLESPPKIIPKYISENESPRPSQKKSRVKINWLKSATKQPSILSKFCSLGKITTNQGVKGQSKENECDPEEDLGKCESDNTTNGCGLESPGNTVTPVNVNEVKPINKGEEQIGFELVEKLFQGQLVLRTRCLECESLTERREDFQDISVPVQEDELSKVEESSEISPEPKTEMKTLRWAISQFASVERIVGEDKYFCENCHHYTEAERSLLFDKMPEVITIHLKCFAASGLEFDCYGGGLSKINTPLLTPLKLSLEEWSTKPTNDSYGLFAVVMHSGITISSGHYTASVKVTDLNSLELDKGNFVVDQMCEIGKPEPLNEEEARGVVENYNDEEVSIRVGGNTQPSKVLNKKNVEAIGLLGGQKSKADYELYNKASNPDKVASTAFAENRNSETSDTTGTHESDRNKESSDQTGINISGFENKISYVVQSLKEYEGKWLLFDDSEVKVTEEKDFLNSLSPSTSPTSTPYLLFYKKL
# Sequence of Voltage-gated inwardly rectifying potassium channel KCNH2 (Homo sapiens) (Q12809 whole entry, looked up): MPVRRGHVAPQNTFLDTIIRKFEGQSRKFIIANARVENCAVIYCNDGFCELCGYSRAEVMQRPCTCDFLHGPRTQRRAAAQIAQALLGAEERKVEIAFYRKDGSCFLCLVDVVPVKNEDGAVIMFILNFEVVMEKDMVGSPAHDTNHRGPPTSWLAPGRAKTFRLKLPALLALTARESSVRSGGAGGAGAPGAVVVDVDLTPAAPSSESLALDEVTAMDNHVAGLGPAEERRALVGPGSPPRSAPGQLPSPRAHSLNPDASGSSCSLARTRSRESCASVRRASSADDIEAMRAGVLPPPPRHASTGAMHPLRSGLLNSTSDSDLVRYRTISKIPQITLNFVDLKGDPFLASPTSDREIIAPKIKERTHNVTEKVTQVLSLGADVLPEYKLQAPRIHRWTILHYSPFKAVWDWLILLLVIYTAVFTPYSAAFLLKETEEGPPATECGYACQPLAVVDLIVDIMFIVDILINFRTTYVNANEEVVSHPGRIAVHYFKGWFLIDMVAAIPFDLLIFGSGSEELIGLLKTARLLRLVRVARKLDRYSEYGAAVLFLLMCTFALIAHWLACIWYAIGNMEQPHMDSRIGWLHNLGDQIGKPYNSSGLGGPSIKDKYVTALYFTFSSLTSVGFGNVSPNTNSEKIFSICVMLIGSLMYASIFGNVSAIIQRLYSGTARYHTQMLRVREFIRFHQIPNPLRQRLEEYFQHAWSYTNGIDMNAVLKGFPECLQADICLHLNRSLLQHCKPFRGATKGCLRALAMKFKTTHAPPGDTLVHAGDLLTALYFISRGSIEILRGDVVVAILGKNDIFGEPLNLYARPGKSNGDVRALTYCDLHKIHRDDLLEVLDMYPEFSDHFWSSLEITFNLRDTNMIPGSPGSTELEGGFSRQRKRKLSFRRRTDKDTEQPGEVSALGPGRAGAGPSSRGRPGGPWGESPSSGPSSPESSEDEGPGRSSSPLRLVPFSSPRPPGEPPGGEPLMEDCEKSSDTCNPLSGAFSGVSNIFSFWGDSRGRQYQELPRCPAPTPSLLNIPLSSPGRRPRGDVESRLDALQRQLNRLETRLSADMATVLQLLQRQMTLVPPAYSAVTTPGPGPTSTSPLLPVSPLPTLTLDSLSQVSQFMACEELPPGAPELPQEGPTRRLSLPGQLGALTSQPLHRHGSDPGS
# Sequence of Glucocorticoid receptor (Homo sapiens) (P04150 whole entry, looked up, the tested form may be a part): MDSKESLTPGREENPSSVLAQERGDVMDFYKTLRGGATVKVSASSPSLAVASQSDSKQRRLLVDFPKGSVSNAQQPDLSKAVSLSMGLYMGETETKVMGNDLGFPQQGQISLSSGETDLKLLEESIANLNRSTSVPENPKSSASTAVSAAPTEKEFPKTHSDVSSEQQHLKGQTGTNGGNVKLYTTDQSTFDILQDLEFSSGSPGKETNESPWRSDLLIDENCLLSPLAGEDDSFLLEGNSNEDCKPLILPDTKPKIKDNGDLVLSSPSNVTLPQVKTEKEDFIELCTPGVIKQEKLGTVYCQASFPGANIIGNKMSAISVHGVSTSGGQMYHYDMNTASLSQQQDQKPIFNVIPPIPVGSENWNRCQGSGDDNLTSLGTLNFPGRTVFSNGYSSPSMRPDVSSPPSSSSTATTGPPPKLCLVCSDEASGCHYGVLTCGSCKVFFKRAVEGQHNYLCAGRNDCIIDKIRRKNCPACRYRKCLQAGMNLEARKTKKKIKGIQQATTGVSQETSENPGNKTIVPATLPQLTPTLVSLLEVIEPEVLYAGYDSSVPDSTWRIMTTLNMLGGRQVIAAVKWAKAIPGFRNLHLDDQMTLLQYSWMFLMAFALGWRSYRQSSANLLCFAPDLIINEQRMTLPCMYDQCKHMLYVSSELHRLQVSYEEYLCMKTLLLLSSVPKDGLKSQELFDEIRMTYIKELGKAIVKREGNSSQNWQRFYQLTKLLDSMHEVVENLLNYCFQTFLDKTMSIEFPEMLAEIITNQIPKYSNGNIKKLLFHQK
# Sequence of Cytochrome P450 3A4 (Homo sapiens) (P08684 whole entry, looked up): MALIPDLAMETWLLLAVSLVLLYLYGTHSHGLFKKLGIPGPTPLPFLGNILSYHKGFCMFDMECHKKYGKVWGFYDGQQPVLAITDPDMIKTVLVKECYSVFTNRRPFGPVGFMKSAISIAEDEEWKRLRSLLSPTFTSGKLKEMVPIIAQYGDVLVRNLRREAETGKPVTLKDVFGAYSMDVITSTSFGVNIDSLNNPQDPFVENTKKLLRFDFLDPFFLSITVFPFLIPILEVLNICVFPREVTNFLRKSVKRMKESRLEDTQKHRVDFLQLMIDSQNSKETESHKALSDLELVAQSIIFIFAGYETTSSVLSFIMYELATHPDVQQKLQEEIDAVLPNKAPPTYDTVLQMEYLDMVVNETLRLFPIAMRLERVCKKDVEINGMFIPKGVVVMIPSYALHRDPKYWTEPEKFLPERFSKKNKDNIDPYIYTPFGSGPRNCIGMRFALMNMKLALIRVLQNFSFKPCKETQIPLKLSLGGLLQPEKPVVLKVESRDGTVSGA
# Sequence of ATP-dependent DNA helicase Q1 (Homo sapiens) (P46063 whole entry, looked up): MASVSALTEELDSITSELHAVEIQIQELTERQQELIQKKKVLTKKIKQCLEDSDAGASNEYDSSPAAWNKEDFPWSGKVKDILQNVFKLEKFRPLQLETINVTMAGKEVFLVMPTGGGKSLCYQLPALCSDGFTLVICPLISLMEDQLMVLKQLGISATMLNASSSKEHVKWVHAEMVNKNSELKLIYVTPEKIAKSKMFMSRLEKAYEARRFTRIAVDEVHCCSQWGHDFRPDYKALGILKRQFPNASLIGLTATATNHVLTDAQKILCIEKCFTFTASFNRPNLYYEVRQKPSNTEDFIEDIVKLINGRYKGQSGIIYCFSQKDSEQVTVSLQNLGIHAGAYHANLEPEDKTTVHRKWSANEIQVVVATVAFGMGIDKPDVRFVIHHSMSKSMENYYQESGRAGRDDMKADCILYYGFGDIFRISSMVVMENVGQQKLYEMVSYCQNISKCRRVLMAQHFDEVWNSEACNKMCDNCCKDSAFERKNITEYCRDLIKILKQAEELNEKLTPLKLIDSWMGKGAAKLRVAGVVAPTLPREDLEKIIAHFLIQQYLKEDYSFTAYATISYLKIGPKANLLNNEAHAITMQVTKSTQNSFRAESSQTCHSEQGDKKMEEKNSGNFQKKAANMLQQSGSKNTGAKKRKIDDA
# Sequence of DNA repair nuclease/redox regulator APEX1 (Homo sapiens) (P27695 whole entry, looked up): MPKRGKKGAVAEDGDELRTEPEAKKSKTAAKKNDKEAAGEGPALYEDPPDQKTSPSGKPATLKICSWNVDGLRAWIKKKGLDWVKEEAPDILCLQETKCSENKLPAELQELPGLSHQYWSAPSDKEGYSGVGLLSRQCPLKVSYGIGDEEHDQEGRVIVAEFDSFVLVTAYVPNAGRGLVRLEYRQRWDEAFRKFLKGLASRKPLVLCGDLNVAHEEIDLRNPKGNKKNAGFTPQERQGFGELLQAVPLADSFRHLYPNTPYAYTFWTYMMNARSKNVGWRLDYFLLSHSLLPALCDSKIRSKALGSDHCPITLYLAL
compound,measurement,setting,value
COc1ccc2c(c1O)-c1c(OC)c(OC)cc3c1[C@H](C2)N(C)CC3,outcome,[1],inactive
same,"activity change, negative = inhibition",[2]; at 17.2 µM (top of the series),-3.12% (inactive)
same,outcome,[3],inactive
same,Potency,[4],> 20.6 µM (inactive) and > 46 µM (inactive)
same,Potency,[5],> 20.6 µM (inactive) and > 46 µM (inactive)
same,outcome,[6],inactive
same,Potency,[7],inactive
same,Potency,[8],inactive
same,"activity change, negative = inhibition",[9]; at 25.7 µM (top of the series),2.04% (inactive)
same,max response,[9]; [19],5.35%
same,max response,[9]; [20],2.2%
same,Potency,[10],inactive
O=S1OCC2C(CO1)C1(Cl)C(Cl)=C(Cl)C2(Cl)C1(Cl)Cl (centres undefined),outcome,[6],inactive
same,Potency,[8],inactive
same,Potency,[11],inactive
same,"activity change, negative = inhibition",[9]; at 57.5 µM (top of the series),5.66% (inactive)
same,max response,[9]; [19],-0.733%
same,max response,[9]; [20],5.32%
same,Potency,[10],inactive
same,Potency,[12],28.2 µM (active)
NCC#Cc1ccccc1,outcome,[1],inactive
same,Potency,[13],3.16 µM (active)
same,"activity change, negative = inhibition",[2]; at 38 µM (top of the series),3.19% (inactive)
same,Potency,[4],> 46 µM (inactive)
same,Potency,[5],> 46 µM (inactive)
same,outcome,[6],inactive
same,Potency,[7],inactive
same,Potency,[8],inactive
same,"activity change, negative = inhibition",[9]; at 57.5 µM (top of the series),-4.59% (inactive)
same,max response,[9]; [19],-80.1%
same,max response,[9]; [20],-81.6%
same,Potency,[14],inactive
same,outcome,[15],inactive
same,Potency,[12],inactive
O=C(O)COc1ccc(Cl)cc1Cl,outcome,[6],inactive
same,Potency,[16],inactive
same,Potency,[17],inactive
same,"activity change, negative = inhibition",[9]; at 57.5 µM (top of the series),-1.59% (inactive)
same,max response,[9]; [19],-3.68%
same,max response,[9]; [20],-7.52%
same,Potency,[10],inactive
same,Potency,[12],inactive
CCCN(CCC)C(=O)Cc1c(-c2ccc(Cl)cc2)nc2c(Cl)cc(Cl)cn12,outcome,[1],inactive
same,Potency,[13],inactive
same,"activity change, negative = inhibition",[2]; at 38 µM (top of the series),7.25% (inactive)
same,outcome,[3],inactive
same,Potency,[5],> 46 µM (inactive)
same,Potency,[7],2.51 µM (active)
same,Potency,[8],inactive
same,"activity change, negative = inhibition",[9]; at 57.5 µM (top of the series),1.58% (inactive)
same,max response,[9]; [19],-21.2%
same,max response,[9]; [20],-20.1%
same,Potency,[14],inactive
same,outcome,[15],inactive
same,Potency,[12],inactive
C=CCc1ccc(OC)cc1,outcome,[6],inactive
same,Potency,[8],inactive
same,Potency,[11],inactive
same,Potency,[17],inactive
same,"activity change, negative = inhibition",[9]; at 57.5 µM (top of the series),1.63% (inactive)
same,max response,[9]; [19],21.3%
same,max response,[9]; [20],23.9%
same,Potency,[10],inactive
same,Potency,[12],inactive
CCNC[C@H](O)c1cccc(O)c1,outcome,[1],inactive
same,"activity change, negative = inhibition",[2]; at 17.2 µM (top of the series),-13.2% (inactive)
same,outcome,[3],inactive
same,Potency,[5],> 20.6 µM (inactive)
same,outcome,[6],inactive
same,Potency,[7],inactive
same,"activity change, negative = inhibition",[9]; at 25.7 µM (top of the series),-1.26% (inactive)
same,max response,[9]; [19],-11.3%
same,max response,[9]; [20],-12.3%
same,"activity, negative = inhibition",[18]; parasite line A,-4.47% (inactive)
same,"activity, negative = inhibition",[18]; parasite line B,2.63% (inactive)
CCOCN(C(=O)CCl)c1c(C)cccc1CC,outcome,[6],inactive
same,Potency,[16],inactive
same,Potency,[8],15.8 µM (active)
same,Potency,[17],inactive
same,"activity change, negative = inhibition",[9]; at 57.5 µM (top of the series),0.371% (inactive)
same,max response,[9]; [19],-6.11%
same,max response,[9]; [20],-5.22%
same,Potency,[10],inactive
same,Potency,[12],inactive
